# Source: PubChem
# Most compounds without a hit are left out; they make up all but 2.8% or so of the library.
# SENP8 block-1: SENP8 protease inhibition | hit rate 1.2% among 330,000 | inhibition, % at 10 µM | Q96LD8 | purified SENP8, Z-RLRGG-aminoluciferin cleavage, luminescence | AID 2540; in the data active means inhibition above about 50%
# Target sequence (Q96LD8 whole entry, looked up): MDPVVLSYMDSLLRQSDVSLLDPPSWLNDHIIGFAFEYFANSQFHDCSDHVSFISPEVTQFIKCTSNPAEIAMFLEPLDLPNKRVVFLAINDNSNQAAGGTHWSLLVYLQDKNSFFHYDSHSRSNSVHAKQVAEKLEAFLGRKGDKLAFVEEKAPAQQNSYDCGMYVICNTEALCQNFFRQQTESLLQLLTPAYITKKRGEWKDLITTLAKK
# SENP8 block-2: SENP8 (human) protease inhibition. Q96LD8. recombinant SENP8, Nedd8 substrate fluorescence. inhibition, % at 20 µM. hit rate 0.64% among 360,000. AID 602440; in the data active means inhibition mostly above about 40%, no sharp cut-off; inactive means mostly below about 27%
# SENP7 block: SENP7 protease inhibition; recombinant SENP7, Z-RLRGG-aminoluciferin luminescence, 40 min; hit rate 1.5% among 330,000; inhibition, % at 5 µM;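 active means inhibition above about 50% at the single test dose, limit read from the data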;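 further: plate controls were DMSO with enzyme for no effect and no enzyme buffer wells for full effect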
# Target sequence (Q9BQF6 706-1050 limits assumed): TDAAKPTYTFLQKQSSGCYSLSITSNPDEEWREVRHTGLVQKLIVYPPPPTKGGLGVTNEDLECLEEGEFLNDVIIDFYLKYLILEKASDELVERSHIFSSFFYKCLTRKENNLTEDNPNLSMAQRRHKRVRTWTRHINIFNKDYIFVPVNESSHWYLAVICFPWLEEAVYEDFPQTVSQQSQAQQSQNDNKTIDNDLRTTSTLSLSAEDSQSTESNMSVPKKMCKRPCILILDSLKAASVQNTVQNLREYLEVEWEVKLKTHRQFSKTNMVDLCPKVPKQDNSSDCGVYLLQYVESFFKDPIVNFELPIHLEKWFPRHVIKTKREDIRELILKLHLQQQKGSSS
# HSP90 inh: blocks HSP90-mediated luciferase refolding in reticulocyte lysate. hit rate 0.91% among 290,000. Rabbit reticulocyte lysate, luciferase refolding luminescence, 3 h. inhibition, % at 5.6 µM;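 active means inhibition above the screen-wide mean plus 3 SD, computed separately per campaign, cut at about 16% in these data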;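 further: 0% = DMSO wells and 100% = 60 µM geldanamycin wells; inhibitors lower the luminescence because luciferase stays unfolded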
# SENP6 block: blocks the human protease SENP6; Q9GZR1; Recombinant SENP6 catalytic domain, aminoluciferin luminescence; inhibition, % at 10 µM; hit rate 1.8% among 330,000; AID 2599;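 active means inhibition above about 50% at the single tested dose, limit read from the data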;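 further: plate controls were DMSO wells with enzyme for no effect and DMSO wells lacking enzyme for full effect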
# HSP90 confirm: confirmation of HSP90 inhibitors; shares compounds with HSP90 inh; hit rate 64% among 2,300; inhibition, % at 5.9 µM; AID 1846; rabbit reticulocyte lysate, luciferase refolding luminescence, 3 h; in the data active means inhibition above about 18%;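 further: 0% = vehicle wells and 100% = reference inhibitor wells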
# luciferase ctr: firefly luciferase inhibition, HSP90 counter-screen; purified native firefly luciferase, luminescence; hit rate 48% among 2,300; inhibition, % at 5.9 µM; shares compounds with HSP90 inh; AID 1847;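 active means inhibition above the mean inhibition of all tested sample wells plus 3 SD, cut at about 10% in these data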;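 further: 0% = DMSO with luciferase and 100% = wells lacking luciferase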
# The depositor's hits bear a star; x = no result shown.
SMILES,SENP8 block-1,SENP8 block-2,SENP7 block,HSP90 inh,SENP6 block,HSP90 confirm,luciferase ctr
O=C(NN=C1CCCCC1)c1ccccc1OCc1ccc(F)cc1,-10.0,6.4,-9.3,-1.2,0.3,x,x
Cc1nc2sccn2c(=O)c1S(=O)(=O)Nc1ccc(N2CCN(C(=O)C(C)C)CC2)cc1,-4.7,13.7,-7.9,-6.8,12.4,x,x
N#CC1=C(N)Oc2n[nH]c(-c3ccncc3)c2C1c1ccsc1 (stereo unspecified),-2.3,18.9,-9.9,17.0*,-11.6,-0.7,-7.4
CC(=O)CCC(=O)OCC(=O)Nc1ccc(SC(F)F)cc1,-12.5,3.2,-9.4,5.0,-22.9,x,x
COc1cc(OC)c(OC)cc1/C=C1\CCC(C2CCCC2)C1=O (stereo unspecified),-1.6,-215.0,-3.4,-0.2,-12.7,x,x
c1ccc(NNC2=NCCS2)cc1,-1.6,21.2,-0.4,19.3*,11.1,14.1,-14.8
COc1ccc(C(=O)c2coc3ccc(O)c(CN4CCCC4)c23)cc1,7.0,25.9,7.7,49.9*,-20.3,-0.5,-4.8
Cc1noc(C(=O)Nc2ccc(Cl)cc2)c1Cl,3.2,x,0.8,25.3*,-12.5,1.8,-3.4
Cc1ccc(-c2onc3ccc(C(=O)O)cc23)cc1,11.7,11.5,-3.5,71.8*,-5.5,61.4*,57.2*
COc1cccc(C(=O)Nc2nnc(SCC(=O)NC3CC3)s2)c1,0.3,-2.4,-1.5,6.1,-8.4,x,x
CC(C)(C)CC(=O)O/N=C(\N)c1ccccn1,-11.4,16.9,7.8,21.5*,14.0,35.2*,22.4*
Cc1ccc(N2C(=O)CCSC23C(=O)Nc2ccccc23)cc1 (stereo unspecified),4.5,33.3,0.6,3.4,-23.9,x,x
C=C1C2(C(=O)NCc3ccco3)CCC(C2)C1(C)C (stereo unspecified),5.3,8.7,8.8,19.5*,8.5,-5.6,-8.8
C[n+]1ccc(/C=C/c2cccs2)cc1,4.5,-34.6,5.5,28.3*,2.6,-0.4,-4.1
COc1ccc(S(=O)(=O)N2CCC(C(=O)NCCC(=O)Nc3cccc(OC)c3)CC2)cc1,-1.3,9.4,1.9,-3.3,6.9,x,x
Cc1ccc(Cl)cc1NC(=O)c1ocnc1C,-6.7,12.2,8.4,-0.8,-3.0,x,x
COc1ccccc1N(CC(O)CN1CCCC1)S(=O)(=O)c1ccccc1 (stereo unspecified),5.6,14.5,-3.2,-0.4,-4.5,x,x
O=C(COC(=O)Cc1c(Cl)cccc1Cl)NC1CCCC1,-10.1,23.2,-4.0,x,-17.4,x,x
CC(=O)c1cccc(NC(=O)c2oc(C)nc2C)c1,-3.8,17.9,-3.2,-2.1,-12.7,x,x
CC1CCN(S(=O)(=O)c2ccc3c(c2)N(CC(=O)NCCN2C(C)CCCC2C)C(=O)CS3)CC1 (stereo unspecified),-6.1,21.6,2.6,21.5*,-7.9,-6.5,-11.7
Cc1nc2c(-c3ccc(Cl)cc3)cnn2c(N)c1-c1ccc(F)cc1,-20.9,-269.5,-11.4,68.9*,0.7,67.3*,68.3*
NNC(=O)c1cccc(COc2ccccc2Br)c1,-1.5,23.9,13.7,38.6*,6.1,36.3*,9.8*
COc1cc2cc(C(=O)Nc3ccc4c(c3)OCCO4)[nH]c2cc1OC,-4.5,-53.6,0.1,35.7*,-2.1,62.5*,58.2*
[O-]/[N+](=C/c1cccnc1)c1ccc(Br)cc1,5.9,19.7,16.5,0.1,31.9,x,x
CCC1CCCCN1C(=O)CCCOc1ccccc1 (stereo unspecified),-6.4,26.3,2.3,37.1*,-7.4,38.6*,23.5*
SMILES,SENP8 block-1,SENP8 block-2,SENP7 block,HSP90 inh,SENP6 block,HSP90 confirm,luciferase ctr
O=C1CC(c2ccco2)CC(O)=C1C=NCCN1CCNCC1 (stereo unspecified),-2.4,18.4,1.3,0.0,-5.0,x,x
COc1ccc(-c2noc(C3CCCN(C(=O)Nc4ccccc4)C3)n2)cc1 (stereo unspecified),-13.7,5.5,-7.3,18.6*,-7.3,3.0,-5.9
CCS(=O)(=O)N1N=C(c2cccc(NS(C)(=O)=O)c2)CC1c1ccccc1 (stereo unspecified),-5.7,-15.4,-11.9,-1.6,-32.7,x,x
COc1ccc(-c2csc(-c3ccc(O)cc3)n2)cc1,-10.9,-24.6,1.5,-1.2,-2.2,x,x
CCO[C@@H]1OC(C(=O)N2CCN(Cc3ccc4c(c3)OCO4)CC2)=C[C@H](c2ccc(C(F)(F)F)cc2)[C@H]1CCCO,-10.7,2.2,-11.0,23.5*,-18.0,3.9,-1.8
O=C(CN1C(=O)c2cccnc2Oc2ccc(Cl)cc21)Nc1ccccc1F,-5.2,-14.8,2.5,36.2*,-0.2,-7.0,-17.6
O=C(N/N=C/c1ccc(N2CCOCC2)cc1)c1ccccn1,26.5,-83.3,54.6*,26.1*,55.8*,14.4,0.6
O=C(O)c1ccc(N=NN2CCCCCC2)cc1,2.5,25.6,1.6,20.9*,19.3,42.4*,11.7*
Cc1cc(Cl)ccc1OCC(=O)N(Cc1cccs1)C1CCS(=O)(=O)C1 (stereo unspecified),-1.4,11.2,2.4,22.9*,-8.5,2.2,-4.3
Cn1nc(-c2ccc(C(=O)N3CCN(CCO)CC3)cc2)c2ccccc2c1=O,3.0,9.7,9.5,5.6,-2.6,x,x
CCc1ccc(-c2csc(NC(=O)Oc3ccccc3)n2)cc1,-2.7,-1.4,-4.5,-7.0,19.1,x,x
O=C(NNS(=O)(=O)c1ccc(F)cc1)C1CC(c2cccnc2)=NO1 (stereo unspecified),-8.3,-2.4,-6.0,20.6*,5.3,3.4,-0.1
O=[N+]([O-])c1ccc(CSc2nc3ccccc3[nH]2)cc1,34.4,18.3,60.9*,1.5,58.2*,x,x
O=C(CSc1cn(CCNC(=O)c2ccccc2)c2ccccc12)NCc1ccco1,-7.0,4.9,-6.7,27.9*,-7.9,24.7*,-7.5
CCSc1nnc(NC(=O)c2cccs2)s1,-16.6,-40.7,2.4,-1.1,-1.6,x,x
O=C(Cn1c(=O)n(Cc2ccc(F)cc2)c(=O)c2ccccc21)NCC1CCCO1 (stereo unspecified),-2.0,13.4,2.4,17.6*,-17.7,-7.2,-11.0
CC1CN(C(=O)COc2ccc3ccccc3c2)CC(C)O1 (stereo unspecified),-9.8,3.7,-0.4,x,-13.3,x,x
NNC(=O)CNC(c1ccccc1)c1cc(Br)ccc1N (stereo unspecified),-8.4,24.2,-0.5,58.4*,-9.5,-2.2,-5.0
CCCOc1ccc(C(=O)Nc2nc(C)c(Cc3ccc4c(c3)OCO4)s2)cc1,2.3,-36.9,0.6,24.2*,-0.6,3.3,-11.8
Cc1cc(NC(=O)CSc2cn(CCNC(=O)c3ccccc3)c3ccccc23)no1,-11.1,1.8,13.6,7.1,7.2,x,x
CCOc1cc(/C=N/O)cc(Br)c1OCC,6.7,30.8,6.0,-3.9,-3.9,x,x
COCCn1c(SCC(=O)N2CCOCC2)nnc1-c1ccncc1,-3.0,9.5,0.6,-3.1,-35.8,x,x
O=C(Oc1ccc[nH]c1=O)c1cc([N+](=O)[O-])cc([N+](=O)[O-])c1,65.9*,31.9,43.3,13.1,88.2*,4.9,1.9
CC(C)N(C(=O)COC(=O)c1cccnc1Cl)c1ccccc1,3.2,13.7,2.0,x,11.2,x,x
